Compounds with a hit are over-represented: about 19% of the library has one in this group of screens.
DT40 TDP1 no CPT – qHTS for Inhibitors of human tyrosyl-DNA phosphodiesterase 1 (TDP1): qHTS in cells in absence of CPT; DT40 Tdp1-/- hTDP1 cells, no CPT, ATP luminescence, 48 h; Potency, µM (highest dose often 46.2 µM), for the others: at the top dose activity change, negative = growth inhibition, hits mostly inhibitors; 15% of 420,000 active; AID 686978, 2013; note: potency is the fitted concentration of half-maximal effect; nearly all actives have a fitted effect of over 55% in size
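Stably hTDP1-transfected Tdp1-null chicken DT40 cells were treated with library compounds minus camptothecin and grown for at least 48 hr at 37 °C, after which cellular ATP was quantified by luminescence.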
HT1080-NT tox – qHTS for induction of synthetic lethality in tumor cells producing 2HG: qHTS for the HT-1080-NT fibrosarcoma cell line; HT-1080-NT fibrosarcoma viability, CellTiter-Glo ATP luminescence, 48 h; Potency, µM (titrated, usually from 46.1 µM), for inactives: top-dose activity, negative = less viability, hits mostly cytotoxic; 1.6% of 360,000 active;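 note: NT is the 2HG producing partner of a matched IDH1 knockdown line; potency is the fitted concentration of half-maximal effect; 0% = DMSO-treated cells and -100% = media-only wells without cells; nearly all actives have a fitted effect of over 55% in size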
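Viability by CellTiter-Glo luminescence after 48 h compound exposure at 37C of HT-1080-NT cells (750/well, RPMI, 5% FBS). % activity scaled between DMSO wells and medium-only wells, then curve-fitted and categorized by curve class.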
DT40 TDP1 CPT – qHTS for Inhibitors of human tyrosyl-DNA phosphodiesterase 1 (TDP1): qHTS in cells in presence of CPT; chicken DT40 Tdp1-/-;hTDP1 cells + 20 nM CPT, ATP luminescence, 48 h; Potency, µM (top dose mostly 46.2 µM), for the others: at the highest dose activity change, negative = growth inhibition, most hits filed as inhibitors; 12% of 420,000 active; note: potency is the fitted concentration of half-maximal effect; nearly all actives have a fitted effect of over 55% in size
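Chicken DT40 Tdp1-/- cells complemented with human TDP1, 400 cells/well, exposed to compounds plus 20 nM camptothecin for at least 48 h at 37 C; viability read as ATP content by CellTiter-Glo luminescence.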
IL-1B inflam inh – qHTS for Inhibitors of Inflammasome Signaling: IL-1-beta AlphaLISA Primary Screen; THP-1 LPS/ATP IL-1B secretion, AlphaLISA, 16 h; stronger effect = lower value; activity change, % at 57.5 µM; 4.7% of 360,000 active; in the data active = activity change below about -50%; inconclusive = mostly about -30% to -49%
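Secreted IL-1B measured by AlphaLISA bead assay after 16 h compound exposure of THP-1 cells; compounds (final up to 57.5 uM) added 1 h before LPS (250 ng/mL) and ATP (1.25 mM) stimulation; lower signal means less secretion.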
HT1080 IDH1KD tx – qHTS for induction of synthetic lethality in tumor cells producing 2HG: qHTS for the HT-1080-IDH1KD cell line. HT-1080 IDH1 knockdown viability, ATP luminescence, 48 h. Potency, µM (titrated, usually from 46.1 µM), without a hit: at the highest dose activity, negative = toxicity, hits mostly cytotoxic. 2% of 360,000 active. AID 686971, 2013;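 note: potency is the fitted concentration of half-maximal effect; 0% = DMSO wells and -100% = cell-free medium wells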
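Assay cells: HT-1080 with IDH1 knockdown, 750 per well, RPMI/5% FBS. Exposure: 48 h at 37 °C following 2 h pre-incubation. Read: CellTiter-Glo luminescence; fitted concentration-response, curve class assigned.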
The depositor's hits bear a star; ? = inconclusive; . = no result shown; [ ] = another dose, or the depositor's remark. Unless noted, calls come from the whole dose curve; as a rule, active = well fitted curve in the direction sought with a large enough effect; inconclusive = small, poorly fitted or top-dose-only effect, or another doubt; inactive = no such curve, though single readings can be large; an effect the other way counts as inactive or inconclusive. Unless noted, % is set by controls: 0 for no effect and ±100 for the full control effect.

SMILES	DT40 TDP1 no CPT	HT1080-NT tox	DT40 TDP1 CPT	IL-1B inflam inh	HT1080 IDH1KD tx
CCOc1ccc(NC(=O)C(=O)N/N=C\c2ccc(CNS(=O)(=O)c3ccccc3)o2)cc1	20.6µM*	?	?	79.7	?
CCOC(=O)c1c(NC(=O)CC)sc(C(=O)N2CCCCC2)c1C	-13.5%	-1.3%	-2.0%	-8.4	3.7%
O=[N+]([O-])c1cccc(-c2c(-c3ccccc3)ncc3cc(F)ccc23)c1	20.6µM*	0.0%	8.2µM*	20.4	-13.5%
O=C(COc1ccc([N+](=O)[O-])cc1)Nc1nc(-c2ccccn2)cs1	5.8µM*	?	4.61µM*	67.4	?
COc1cccc(NC(=O)c2cc3c(-c4ccc(Cl)cc4)nn(C)c3s2)c1	14.6µM*	.	?	.	.
Cc1cnc(-n2ncc(C(=O)N(C)C3CCOC3)c2C)nc1-c1ccc(F)cc1 (configuration not stated)	-9.7%	.	-2.3%[9.04 µM]	.	.
COc1ccc(OC)c(C(=O)CSc2nccc(-c3ccc(Br)cc3)n2)c1	29.1µM*	?	?	-14.2	-27.1%
O=C(NCc1ccc(C(F)(F)F)cc1)c1ccc(-c2cccnc2)c2ccoc12	?	-12.0%	?	0.0	-3.4%
Cc1ccc2c(CN(C)Cc3cccc(Cl)c3)cc(=O)oc2c1C	29.1µM*	-27.0%	?	-12.4	?
CCOc1ccc(CC(=O)NCCc2csc(-c3ccc(C)cc3)n2)cc1	20.6µM*	.	?	.	.
CC(C)N(C(=O)CSc1nn2c(=O)c(C(C)(C)C)nnc2s1)c1ccccc1	?	-1.7%	20.6µM*	-50.0*	-2.0%
CCCN1CCN(C(=O)Cn2c(-c3cccs3)cc3cc(F)ccc32)CC1	-69.6%	.	11.6µM*	.	.
O=C(c1ccc2c(c1)OCO2)N(Cc1cc2ccc(F)cc2nc1N1CCC(O)CC1)CC1CCCO1 (configuration not stated)	?	.	5.0%[9.04 µM]	.	.
CCOC(=O)c1c(NC(=O)CCN2CCOCC2)sc(C)c1-c1ccccc1	23.1µM*	-5.0%	20.6µM*	-78.2*	-4.1%
O=C(CSc1nnc(CNC(=O)c2cccs2)o1)NCCc1ccccc1	-12.7%	-0.9%	-3.4%	23.7	-3.3%
CC(=O)N1CCc2c(sc(NC(=O)C3COc4ccccc4O3)c2C(N)=O)C1 (configuration not stated)	?	-4.2%	20.6µM*	-21.6	-6.2%
C/C(=N\NC(=S)Nc1ccc(F)cc1)C1CC1	?	8.91µM*	?	3.1	11.2µM*
COc1cc(-c2cc(=O)c3c(O)cc(O)cc3o2)ccc1O	?	0.0%	20.6µM*	-63.8*	-17.3%
COC(=O)C1=CN(c2ccc(OC)cc2OC)C(N)=C(C#N)C1c1ccc(OC)cc1 (configuration not stated)	20.6µM*	?	?	-6.0	?
CCN(CC)S(=O)(=O)c1ccc(F)c(C(=O)NCCC(C)C)c1	?	10.4%[9.24 µM]	?	0.0	-5.0%
CC(NC(=O)C(C)N1CCN(Cc2ccccc2)CC1)c1ccc(F)cc1 (configuration not stated)	-14.6%	-11.7%	1.3%	-5.7	-9.0%
Cc1ccc(CS(=O)(=O)c2cn(CC(=O)N3CCOCC3)c3ccccc23)cc1	8.7%	9.0%	9.4%	-9.0	7.0%

Screening results (PubChem BioAssay)
